# High-throughput results from PubChem BioAssay.
# PfHsp40 yeast = rescue of PfHsp40-mediated yeast toxicity. 340,000 tested, 0.68% active. growth rescue, % at 12.5 µM. S. cerevisiae expressing PfHsp40, growth rescue, ATP luminescence; in the data active = growth rescue above about 28%, passing the limit was not always enough;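 also: yeast W303a lacking pdr1 and pdr3 grown in galactose medium; growth measured after three days at 30 °C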
# PriA SSB inh = K. pneumoniae PriA-SSBct interaction inhibition; AlphaScreen SSBct-PriA binding, biotinylated peptide; inhibition, % at 33 µM; 430,000 tested, 0.6% active; AID 1272365; in the data active = inhibition mostly above about 37%, no sharp cut-off; inactive = mostly below about 20%
# SARS 3CLpro inh-1 = SARS-CoV 3CLpro protease inhibition | inhibition, % at 6 µM | P0C6X7 | AID 1706 | recombinant SARS-CoV 3CLpro, quenched FRET peptide cleavage | 290,000 tested, 0.14% active; in the data active = inhibition above about 12%
# PrP 5UTR inh = inhibition of PrP 5' UTR reporter expression. cell-based PrP 5' UTR mRNA reporter, plate reader. inhibition, % (concentration not given with the values). 340,000 tested, 0.35% active. AID 488862; in the data active = inhibition above about 52%
# Vc quorum ag = quorum light induction in luxS cqsA deficient V. cholerae. V. cholerae BH1578 lux reporter, luminescence, 6 h. activation, % at 18.7 µM. 350,000 tested, 0.16% active; in the data active = activation mostly above about 9.7%, no sharp cut-off
# PrPC surface inh = inhibitors of human cell surface prion protein PrPC; TR-FRET read-out; inhibition, % at 13.8 µM; 370,000 tested, 0.43% active; AID 720596; in the data active = inhibition above about 24%
# SARS 3CLpro inh-2 = confirmation of SARS coronavirus 3C-like protease inhibitors; shares compounds with SARS 3CLpro inh-1; QFRET protease activity assay, 3CLpro; inhibition, % at 6 µM; 380 tested, 36% active; in the data active = inhibition above about 13%
# PrP UTR cherry = prion 5' UTR mRNA inhibition, cherry-pick retest; shares compounds with PrP 5UTR inh; cell-based prion protein 5' UTR reporter, plate reader; inhibition, % at 2.5 µM; 1,100 tested, 48% active; AID 504592; in the data active = inhibition above about 54%
# Hits are given with their value; – = inactive; ? = inconclusive; · = not tested or not shown. In the library only some 1.6% were active in any assay of this set; here they are far more common.
SMILES,PfHsp40 yeast,PriA SSB inh,SARS 3CLpro inh-1,PrP 5UTR inh,Vc quorum ag,PrPC surface inh,SARS 3CLpro inh-2,PrP UTR cherry
O=C(O)CCC(=O)NCCn1c(-c2ccccc2)csc1=Nc1ccccc1,–,–,–,–,–,–,·,·
CC(C)(C)C1CCc2onc(C(=O)Nc3cccnc3)c2C1 (stereo unspecified),–,–,13.6,–,–,–,–,·
O=C(NCc1ccc(F)cc1)c1ccc(S(=O)(=O)Nc2cccc(C(F)(F)F)c2)cc1,–,–,17.6,–,–,–,–,·
CCOC(=O)c1c(C)oc2c1c1c(c3ccccc32)OCN(Cc2ccccn2)C1,–,57,13,–,–,–,–,·
O=C(Oc1ccc(Br)cc1C(=O)/C=C/c1ccccc1F)c1ccco1,–,–,21.8,–,–,–,42.9,·
Cc1cc(C)c(N2CCN(C[C@H](O)COc3ccc4ccccc4c3)CC2)c(C)c1,·,–,·,·,·,·,·,·
Cn1c(C2CCN(S(C)(=O)=O)CC2)nn(Cc2cccc3ccccc23)c1=O,·,–,·,·,·,·,·,·
COc1ccc(NC(=O)CCCC(=O)O)c(OC)c1,·,–,·,·,·,·,·,·
CCc1ccc(NC(=O)C2CCCN(S(=O)(=O)c3ccc4[nH]c(=O)ccc4c3)C2)cc1 (stereo unspecified),–,–,13,–,–,–,–,·
COc1cccc(N2C(=O)/C(=C/c3ccc(C)o3)C(=O)NC2=S)c1,–,–,13.0,–,–,–,–,·
CC(=O)N(C)c1ccc(NS(=O)(=O)c2cc(Cl)ccc2Cl)cc1,–,–,13.5,–,–,–,–,·
COc1ccc(Nc2oc(COc3ccc(C)cc3)nc2C#N)cc1,?,–,12.7,–,·,–,–,·
CC(C)C12CN(C(=O)c3ccccc3[N+](=O)[O-])CC(C(C)C)(CN(C(=O)c3ccccc3[N+](=O)[O-])C1)C2=O,–,–,29.3,–,–,–,34.8,·
COc1ccccc1N(C(=O)CCl)c1cn(C(C)=O)c2ccccc12,–,–,–,–,–,–,·,·
COc1ccc(Nc2c(-c3ccc(C)cc3)nc3cnccn23)cc1,–,–,–,–,–,–,·,·
Cn1cccc1/C=C1\SC(=Nc2ccc(O)cc2)NC1=O,–,–,–,69,–,–,·,82
O=C(NC1CCCC1)c1cccn1Cc1nc(-c2ccccc2)no1,·,–,·,·,·,·,·,·
O=C(Nc1nnc(-c2cccs2)o1)c1ccc2ncsc2c1,·,–,·,·,·,·,·,·
C=CCOC(=O)C1=C(C)N=C(SCC(N)=O)C(C#N)C1c1cccs1 (stereo unspecified),·,–,·,·,·,·,·,·
COCCn1c(C)cc(C(=O)CSc2nnc(C)s2)c1C,–,–,–,57,–,–,·,72
CCC(=O)Oc1ccc(C(CC)C(CC)c2ccc(OC(=O)CC)cc2)cc1 (stereo unspecified),–,–,–,58,–,–,·,–
O=C(CSc1ncnc2scc(-c3ccccc3)c12)Nc1ccc(C(=O)O)cc1,–,–,12.8,–,–,–,–,·
COc1ccc(N2CCN(CCNS(=O)(=O)c3ccc(C)s3)CC2)cc1,·,–,·,·,·,·,·,·
COCCn1c(C)cc(C(=O)COC(=O)c2cccc(O)c2)c1C,–,–,–,83,–,–,·,79
O=C(CCCSc1ccc(NC(=O)c2cccs2)nn1)NCC1CCCO1 (stereo unspecified),·,–,·,·,·,·,·,·
SMILES,PfHsp40 yeast,PriA SSB inh,SARS 3CLpro inh-1,PrP 5UTR inh,Vc quorum ag,PrPC surface inh,SARS 3CLpro inh-2,PrP UTR cherry
O=C(Oc1ccc2ccc(=O)oc2c1)c1cccs1,–,–,20,–,–,–,35,·
COC(=O)\C(C(C)=O)=C(/C=C/C=C/N(C)C)N(C)C,–,–,–,–,–,–,·,·
COc1cc(-c2noc(C)c2/C=C/c2ccc(OC(C)=O)cc2)cc(OC)c1OC,–,–,–,64,–,–,·,85
O=S(=O)(Cc1ccc(Cl)cc1)N1CC[C@H](c2ccccn2)C1,·,–,·,·,·,·,·,·
COc1cccc(C(C(=O)NCc2ccco2)N(Cc2ccco2)C(=O)Cn2nnc3ccccc32)c1 (stereo unspecified),–,–,27.9,–,–,–,40.0,·
Nc1ncnc2c1ncn2[C@@H]1O[C@H](COP(=O)(O)O)[C@@H](O)[C@H]1O,–,–,–,–,–,–,·,·
O=C(NCc1ccc(Cl)cc1)N1CCCC1CS(=O)(=O)c1ccccc1 (stereo unspecified),·,–,·,·,·,·,·,·
COc1cc(C(=O)N2CC[C@H](S(=O)(=O)Cc3ccco3)C2)cc(OC)c1OC,·,–,·,·,·,·,·,·
Cc1sc(NC(=O)CCl)c(C(=O)c2ccccc2)c1C,–,–,14.5,–,·,–,35.6,·
CC1CC(C)CN(C(=O)c2ccc(CNS(=O)(=O)c3cccc(C(F)(F)F)c3)cc2)C1 (stereo unspecified),·,–,·,·,·,·,·,·
COc1ccc(/C=C2\SC(=S)N(CCCC(=O)NNC(=O)c3ccccc3O)C2=O)cc1,–,–,–,60,–,–,·,74
COc1ccc(Nc2n[nH]nc2C(=O)Nc2ccc(F)cc2C)cc1,·,–,·,·,·,·,·,·
COc1ccc(C[C@](C)(O)CNC(=O)C2CCN(S(C)(=O)=O)CC2)cc1,·,–,·,·,·,·,·,·
COCCn1c(C)cc(C(=O)CSc2nnnn2C2CCCC2)c1C,–,–,·,64,–,–,·,57
CSc1ccccc1NC(=O)C(C)N(C)CC(=O)N1CCN(Cc2ccccc2)CC1 (stereo unspecified),–,–,·,74,–,–,·,–
CCn1cc(-c2nc(-c3cccc(Br)c3)no2)c(=O)c2cc(C)ccc21,·,–,·,·,·,·,·,·
O=C(COc1ccccc1)Oc1ccc2nc(N3CCN(c4ccccc4)CC3)sc2c1,·,–,·,·,·,·,·,·
O=C(c1ccc(Cl)cc1)N1C2CCC1CC(S(=O)(=O)c1ccccc1)C2 (stereo unspecified),·,–,·,·,·,·,·,·
Cc1c(NS(=O)(=O)c2ccc(C(=O)NCc3ccccc3)cc2)c(=O)n(-c2ccccc2)n1C,–,–,–,56,–,–,·,–
COc1ccc(SCC(=O)c2cc(C)c(OC(=S)N(C)C)c(C)c2)cc1,–,–,–,–,–,–,·,·
CC[C@@H]1C(c2ccccc2)=NN(c2ccccc2)[C@H]1C(=O)N1CCOC1=O,–,–,·,62,–,–,·,–
COC1C(C)OC(OC2CC(C)(O)Cc3cc4c(c(O)c32)C(=O)c2c(O)cc3c(c2C4=O)OC2OC3(C)C(O)C(N(C)C)C2O)C(OC)C1(C)OC (stereo unspecified),–,–,·,90,–,–,·,81
O=C(CC1CCCCN1S(=O)(=O)c1ccccc1)Nc1ccc(Br)cc1 (stereo unspecified),·,–,·,·,·,·,·,·
NC(=O)CC(NC(=O)Cc1cccc2ccccc12)c1ccc(NCc2ccc(F)cc2)c([N+](=O)[O-])c1 (stereo unspecified),–,–,·,75,–,–,·,–
CC(=O)/C(=N\Nc1ccccc1)Sc1cccc2cccnc12,–,·,–,–,–,–,·,·
COc1ccc2c(c1OC)C(=O)N(c1ccccc1Br)C2=O,·,–,·,·,·,·,·,·
Cc1cc(Cl)ccc1NC(=S)N1CCN(Cc2ccccc2)CC1,–,–,–,51,–,–,·,–
